Source: PubChem BioAssay (National Center for Advancing Translational Sciences (NCATS))
SMN2 splice up = qHTS Assay for Enhancers of SMN2 Splice Variant Expression; hit rate 2.8% among 210,000; HEK293 SMN2-luciferase splicing reporter, luminescence, 30-36 h; Potency, µM (top dose mostly 46.1 µM), without a hit: at the highest dose activity change, positive = activation, usual class: activators; AID 1458, 2008; note: % of control where 0% means no effect; nearly all actives have a fitted effect of over 55% in size
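HEK293 cells carry an SMN2 minigene-luciferase reporter in which exon 7 inclusion puts luciferase in frame. Cells were seeded at 2000 cells/well, attached for 10-12 hours, then exposed to compounds for 30-36 hours at 37C before ONE-Glo luminescence.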
Rab9 promoter act = qHTS Assay for Rab9 Promoter Activators; Huh7 Rab9 promoter-luciferase reporter, luminescence, 24 h; Potency, µM (top dose mostly 9.22 µM), for the others: top-dose activation, negative = inhibition, hits mostly activators; hit rate 2.8% among 320,000; AID 485297, 2010; note: % of control where 0% means no effect; nearly all actives have a fitted effect of over 60% in size
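Huh7 cells stably carrying Rab9 promoter–luciferase reporter, plated 1500 cells/well, compound added after 2 h and incubated 24 h at 37 °C; luciferase luminescence then read after 10 min with detection reagent.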
NPC1 promoter act = qHTS Assay for NPC1 Promoter Activators; hit rate 2.4% among 320,000; AID 485313, 2010; Huh7 NPC1 promoter luciferase reporter, 24 h; Potency, µM (highest dose often 9.22 µM), inactives show top-dose activation, most hits filed as activators; note: % of control where 0% means no effect; nearly all actives have a fitted effect of over 60% in size
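In 1536-well qHTS, Huh7 cells harboring an NPC1 promoter–luciferase construct received compound for 24 h; activation was quantified by luminescence following luciferase reagent addition.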
ELG1 repair inh = qHTS screen for small molecules that inhibit ELG1-dependent DNA repair in human embryonic kidney (HEK293T) cells expressing luciferase-tagged ELG1. HEK293T ELG1-luciferase reporter, luminescence, 16 h; DNA damage induced by 5-fluorouridine. Potency, µM (top dose mostly 46.1 µM), for the others: at the top dose activity change, negative = inhibition, most hits filed as inhibitors. hit rate 2.3% among 330,000. AID 504467, 2011; note: % is set by controls: 0 for no effect and ±100 for the full control effect; nearly all actives have a fitted effect of over 55% in size
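Reporter activity after DNA damage by 5-fluorouridine is monitored. Compound-treated cells incubate 16 hr at 37 °C, then ONE-Glo is added for 30 min before luminescence reading.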
ELG1 genotox = qHTS screen for small molecules that induce genotoxicity in human embryonic kidney (HEK293T) cells expressing luciferase-tagged ELG1; hit rate 1.3% among 330,000; HEK293T ELG1-luciferase reporter, luminescence, 16 h; Potency, µM (highest dose often 46 µM), without a hit: at the top dose activity change, positive = activation, hits mostly activators; AID 504466, 2011; note: % of control where 0% means no effect; nearly all actives have a fitted effect of over 60% in size
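HEK293T cells expressing luciferase-tagged ELG1 were treated with compound or DMSO for 16 hr at 37°C. Luciferase activity was then read after 30 min with ONE-Glo at room temperature; rising signal flags genetic stress.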
FLuc counter = qHTS profiling assay for firefly luciferase inhibitor/activator using purifed enzyme and Km concentrations of substrates (counterscreen for miR-21 project); purified FLuc, Km substrates, luminescence inhibition; hit rate 6.9% among 360,000; Luciferin 4-monooxygenase (Photinus pyralis), P08659; Potency, µM (highest dose often 57.5 µM), for the others: at the top dose activity change, negative = inhibition, usual class: inhibitors;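 note: plate controls were vehicle for no effect and reference inhibitor for full effect; nearly all actives have a fitted effect of over 55% in size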
Target sequence (P08659 whole entry, looked up): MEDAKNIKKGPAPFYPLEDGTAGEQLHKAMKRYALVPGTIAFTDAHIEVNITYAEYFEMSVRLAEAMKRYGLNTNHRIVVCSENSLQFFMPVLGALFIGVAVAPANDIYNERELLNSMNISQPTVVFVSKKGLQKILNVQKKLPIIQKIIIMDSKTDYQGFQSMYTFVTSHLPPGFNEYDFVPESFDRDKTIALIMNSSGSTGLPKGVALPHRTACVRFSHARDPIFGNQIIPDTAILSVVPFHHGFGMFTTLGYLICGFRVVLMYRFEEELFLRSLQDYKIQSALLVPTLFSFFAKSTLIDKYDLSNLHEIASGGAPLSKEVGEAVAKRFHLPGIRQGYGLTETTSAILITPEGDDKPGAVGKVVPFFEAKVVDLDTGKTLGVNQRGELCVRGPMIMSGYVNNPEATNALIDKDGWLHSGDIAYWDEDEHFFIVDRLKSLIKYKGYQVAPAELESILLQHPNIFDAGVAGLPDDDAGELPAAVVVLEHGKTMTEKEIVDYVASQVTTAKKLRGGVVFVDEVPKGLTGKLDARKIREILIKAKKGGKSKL
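Purified P. pyralis luciferase (10nM final) with 10uM D-luciferin and 10uM ATP (Km levels) in 50mM Tris acetate pH 7.5, 10mM Mg acetate, 0.01% Tween-20, 0.05% BSA; qHTS 6-point titration, ~60 µM downward; luminescence read.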
An asterisk follows results filed as active; ? = inconclusive; . = no result shown. A selection: hits, their analogues and other compounds. The true share with any hit is near 9.3%. Calls come from the whole dose curve; as a rule, active = well fitted curve in the direction sought with a large enough effect; inconclusive = small, poorly fitted or top-dose-only effect, or another doubt; inactive = no such curve, though single readings can be large; an effect the other way counts as inactive or inconclusive. Potency is the fitted concentration of half-maximal effect.

SMILES	SMN2 splice up	Rab9 promoter act	NPC1 promoter act	ELG1 repair inh	ELG1 genotox	FLuc counter
COc1cc(OC)cc(C(=O)NNC(=O)c2ccc(S(=O)(=O)N(C)c3ccccc3OC)cc2)c1	.	8%	0%	15µM*	-5%	2%
O=S(=O)(Cc1nc2ccccc2s1)c1ccccc1	14µM*	3.2µM*	2µM*	?	4.6µM*	12µM*
CCc1nc(Nc2ccncc2)c2oc3ccccc3c2n1	.	-19%	-21%	?	-15%	1%
Cc1ccc(/C=N/Nc2nc(Cl)c(Cl)cc2Cl)s1	?	?	?	?	?	6µM*
O=c1[nH]c2ccccc2n1CCCN1CCN(C(c2ccccc2)c2ccccc2)CC1	-20%	0%	-5%	?	-5%	6%
COc1ccc(C2=NS(=O)(=O)N(C)C(C(=O)N3CCc4ccccc4C3)=C2)cc1OC	.	-25%	-11%	18µM*	-10%	-5%
COc1ccc(NC(=O)CCc2nc3ccccc3c(=O)[nH]2)cc1S(=O)(=O)N1CCCCC1	.	.	.	26µM*	-4%	.
CCC(OCC(O)CN1CCN(CCN2C(=O)c3cccc4cccc(c34)C2=O)CC1)c1ccccc1 (stereo unspecified)	-36%	-8%	3%	21µM*	-6%	1%
CC(=O)c1cccc(NS(=O)(=O)c2cc(-c3cnc(C4CC4)o3)ccc2C)c1	.	-6%	-15%	?	1%	?
Cc1cc(C)n(-c2cc(C(C)(C)C)nc3c(-c4ccccc4)cnn23)n1	.	2.8µM*	2.5µM*	?	?	1.9µM*
COCCn1c(C)cc(C(=O)COc2nc3ccccc3nc2C)c1C	-54%	-6%	-8%	23µM*	-2%	-16%
O=C(NCCc1c[nH]c2ccccc12)C(=O)NCC1OCCN1S(=O)(=O)c1ccccc1 (stereo unspecified)	-12%	0%	2%	-16%	0%	2%
Cc1ccc(S(=O)(=O)N2CCOCC2)cc1C(=O)OCc1nnc(-c2ccccc2)o1	.	4%	1%	-2%	-2%	-19%
O=C(CSc1nnc(Cc2ccccc2)o1)Nc1cccc(F)c1	.	-3%	1%	13%	6%	2%
COc1ccc2nc(NC(=O)C3CCCN(S(=O)(=O)c4cccc5nonc45)C3)sc2c1 (stereo unspecified)	-17%	-1%	1%	26µM*	-3%	-15%
Cn1cnnc1SCC(=O)Nc1ccc2nc(SCc3ccccc3Cl)sc2c1	-13%	26%	16%	?	5%	17µM*
CC(C)c1ccc(NC(=O)COc2ccccc2)cc1	.	?	?	?	?	17µM*
COC(=O)c1cc(C(=O)OCC(=O)N(C)C2CCS(=O)(=O)C2)cc([N+](=O)[O-])c1 (stereo unspecified)	12%	2%	-1%	4%	8%	4%
COc1ccc2cc3c(N)nn(C(=O)c4ccc(F)cc4Cl)c3nc2c1	-44%	.	.	.	.	5%
Cc1ccnc(NC(=O)c2ccccc2NC(=O)C(C)(C)C)c1	9%	-4%	-18%	?	-3%	4%
CC(=O)NC(CC(=O)O)C(=O)O (stereo unspecified)	6%	0%	-9%	27%	-7%	5%
COc1ccccc1NC(=O)C1=C(C)NC2=C(C(=O)CC(c3ccc(OC)c(OC)c3)C2)C1c1coc2ccccc2c1=O (stereo unspecified)	-9%	-2%	-4%	10µM*	-8%	-8%
O=C(Nc1ccc(F)cc1F)c1cc2nc3c(c(C(F)(F)F)n2n1)CCCC3	17%	0.56µM*	1.1µM*	?	?	0.6µM*
CN(c1ccc(O)cc1)c1nc(-c2cccs2)cs1	.	-4%	-4%	?	-3%	-1%
